The values that follow come from PubChem BioAssay (NCI).

The structures appear in SMILES notation. Compounds without any hit were thinned out: in the full panel of roughly 83,000, 20% have a hit.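 Step 1: grow cells in 96-well plates. Step 2: add test compound at a single concentration. Step 3: incubate 48 h. Step 4: record percent growth.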 Unmarked numbers belong to inactive results. The source made the active and inactive calls. How the source made its calls: active means growth percent below 10; inactive means the rest.

Common to all, as to assay: NCI-60 one-dose screen, 48 h (100 = growth as untreated, 0 = no growth, -100 = all killed)
The subject of one assay is HT29 colon. The settings on record: 10 µM unless noted.
In a further assay the test system is SNB-75 CNS. The settings on record: 10 µM unless noted.
The next assay has as its system SNB-19 CNS. The settings on record: 10 µM unless noted.
Another assay has as its system U251 CNS. Conditions: 10 µM unless noted.
For the next assay, the system named is PC-3 prostate. The settings on record: 10 µM unless noted.
In another assay the test system is SK-MEL-5 melanoma. The settings on record: 10 µM unless noted.
A further assay has as its system UACC-62 melanoma. Conditions: 10 µM unless noted.
The test system of a further assay is LOX IMVI melanoma. The settings on record: 10 µM unless noted.
The subject of the next assay is SK-MEL-28 melanoma. Conditions: 10 µM.
The subject of the next assay is SK-MEL-2 melanoma. Conditions: 10 µM unless noted.
Another assay deals with SN12C renal. Conditions: 10 µM unless noted.
The next assay deals with UO-31 renal. The settings on record: 10 µM unless noted.
Another assay has as its system TK-10 renal. Conditions: 10 µM unless noted.
A further assay deals with ACHN renal. The settings on record: 10 µM unless noted.
A further assay concerns CAKI-1 renal. The settings on record: 10 µM unless noted.
For another assay, the system named is A498 renal. The settings on record: 10 µM unless noted.
For the next assay, the system named is MOLT-4 leukemia. The settings on record: 10 µM unless noted.
The subject of another assay is SR leukemia. Conditions: 10 µM unless noted.
The next assay concerns EKVX NSCLC. The settings on record: 10 µM unless noted.
The next assay concerns CCRF-CEM leukemia. The settings on record: 10 µM unless noted.

For `COc1ccc(Cn2c(Br)c3c(c2-c2cc(OC)c(OC)c(OC)c2)CCc2sc(NC(C)=O)nc2-3)cc1`, the growth is 33.7% in the assay on HT29 colon; 25.3% with SNB-75 CNS; 41% in the assay with SNB-19 CNS; 39.2% in the assay with U251 CNS; 43.7% in the assay on PC-3 prostate; 16.6% in the assay on SK-MEL-5 melanoma. The growth with UACC-62 melanoma was 29.7%; in the assay on LOX IMVI melanoma, 33.3%; in the assay on SK-MEL-28 melanoma, 39.2%; in the assay with SK-MEL-2 melanoma it was 55.6%; with SN12C renal it was 71.9%; in the assay on UO-31 renal, 13.9%. Further, the growth in the assay on TK-10 renal was 70.6%; in the assay on ACHN renal it was 53.7%; with CAKI-1 renal it was 44%; in the assay with A498 renal, 21.5%; in the assay on MOLT-4 leukemia it was 45.1%; with SR leukemia, 14.3%.
For `COc1ccc(/C=C/C(=O)c2c(C)nc3ccccc3c2/C=C/c2ccccc2)cc1O`, the growth was 71.6% in the assay on HT29 colon; 24.9% in the assay with SNB-75 CNS; 67.3% with SNB-19 CNS; 49% in the assay on U251 CNS; 58.4% in the assay with PC-3 prostate; 59.3% with SK-MEL-5 melanoma. Besides, the growth in the assay on UACC-62 melanoma is 48.6%; with LOX IMVI melanoma it was 33%; in the assay on SK-MEL-28 melanoma, 75.2%; in the assay with EKVX NSCLC, 90.3%; in the assay on SN12C renal, 62.2%; with UO-31 renal, 53.3%. The growth in the assay with TK-10 renal was 125%; with ACHN renal it was 62.2%; with CAKI-1 renal, 52.6%; with A498 renal, 106%; in the assay with CCRF-CEM leukemia, 32.2%; in the assay on MOLT-4 leukemia it was 29.9%.
For `COc1ccc(-n2c(C(O)c3ccccc3)n[nH]c2=S)cc1` (centres undefined), the growth with HT29 colon is 113%; with SNB-75 CNS it was 89.6%; with SNB-19 CNS, 99.7%; in the assay with U251 CNS, 91.2%; in the assay on PC-3 prostate it was 120%; in the assay with SK-MEL-5 melanoma, 107%. In addition, the growth was 88.2% in the assay with UACC-62 melanoma; 91.4% with LOX IMVI melanoma; 115% in the assay on SK-MEL-28 melanoma; 96.7% in the assay with SK-MEL-2 melanoma; 88.2% in the assay on SN12C renal; 79.6% in the assay on UO-31 renal. Besides, the growth in the assay with TK-10 renal is 101%; in the assay with A498 renal, 103%; with CCRF-CEM leukemia, 98.4%; in the assay with MOLT-4 leukemia, 83.4%.
In the case of `O=c1cc(-c2ccccc2)oc2cc(OCc3cn(Cc4ccc(F)cc4)nn3)cc(OCc3cn(Cc4ccc(F)cc4)nn3)c12`, the growth with HT29 colon was 35.1%; with SNB-75 CNS, 6.29% (active); in the assay with SNB-19 CNS, 12.1%; with U251 CNS it was 10.5%; in the assay with PC-3 prostate, 36%; with SK-MEL-5 melanoma, 17.1%. Further, the growth was 30% in the assay on UACC-62 melanoma; 34.8% in the assay on LOX IMVI melanoma; 29.9% in the assay with SK-MEL-28 melanoma; 57.2% with EKVX NSCLC; 38.7% in the assay with SN12C renal; 3.64% (active) with UO-31 renal. The growth in the assay with TK-10 renal was 37.1%; with ACHN renal, 7.3% (active); in the assay on CAKI-1 renal, 54.6%; with A498 renal it was 30.8%; with CCRF-CEM leukemia, 77.5%; in the assay with MOLT-4 leukemia, 83.2%. Moreover, the growth with SR leukemia is 32.7%.
With `CC(=O)c1ccc(Cc2ccc(C(C)=O)s2)s1`, the growth in the assay with HT29 colon was 103%; with SNB-75 CNS, 96.9%; in the assay on SNB-19 CNS it was 98.8%; with U251 CNS, 98%; in the assay on PC-3 prostate, 93.8%; with SK-MEL-5 melanoma it was 100%. Besides, the growth in the assay with UACC-62 melanoma was 96.4%; in the assay on LOX IMVI melanoma, 93.7%; with SK-MEL-28 melanoma, 112%; in the assay on SK-MEL-2 melanoma it was 98.9%; in the assay with SN12C renal, 98%; in the assay with UO-31 renal it was 88.2%. Also, the growth was 94.9% with TK-10 renal; 100% with ACHN renal; -68.7% (active) in the assay on A498 renal; 95.5% in the assay with CCRF-CEM leukemia; 83.2% with MOLT-4 leukemia; 89.4% in the assay with SR leukemia.
Take `Cc1nc2ccccc2c(/C=C/c2ccc(F)cc2)c1C(N)=O`: the growth was 115% in the assay with HT29 colon; 85.4% in the assay on SNB-75 CNS; 99.2% in the assay with SNB-19 CNS; 98.1% in the assay with U251 CNS; 89.1% in the assay on PC-3 prostate; 95.9% with SK-MEL-5 melanoma. Besides, the growth was 96.1% in the assay with UACC-62 melanoma; 96.4% in the assay on LOX IMVI melanoma; 117% in the assay on SK-MEL-28 melanoma; 94.8% in the assay with EKVX NSCLC; 102% in the assay on SN12C renal; 80.9% with UO-31 renal. Further, the growth is 134% in the assay with TK-10 renal; 100% with ACHN renal; 87.2% in the assay with CAKI-1 renal; 89.2% in the assay on A498 renal; 93.6% with CCRF-CEM leukemia; 111% in the assay on MOLT-4 leukemia.
`Fc1cccc(COc2ccc(Nc3ncnc4onc(-c5ccccc5)c34)cc2)c1`: the growth in the assay on HT29 colon was 3.86% (active); in the assay with SNB-75 CNS, -34.9% (active); with SNB-19 CNS, 21%; in the assay with U251 CNS, 22.5%; in the assay with PC-3 prostate, 18.4%; in the assay with SK-MEL-5 melanoma, 19.2%. Moreover, the growth with UACC-62 melanoma was 23.5%; with LOX IMVI melanoma it was 23.1%; in the assay with SK-MEL-28 melanoma, 55.2%; with EKVX NSCLC, 32.9%; in the assay with SN12C renal, 22.3%; with UO-31 renal, 18.6%. The growth in the assay with TK-10 renal was 49.1%; in the assay with ACHN renal, 37.1%; in the assay with CAKI-1 renal, 37.5%; with A498 renal, -22.4% (active); in the assay with CCRF-CEM leukemia it was 20.1%; in the assay with MOLT-4 leukemia, 15.4%. Also, in the assay on SR leukemia, the growth is 26.1%.
Take `Nc1ccc(-c2nc3cc(Oc4ccc(Oc5ccc6[nH]c(-c7ccc(N)cc7)nc6c5)cc4)ccc3[nH]2)cc1`: the growth in the assay on HT29 colon is 70.2%; in the assay with SNB-75 CNS, 115%; in the assay on SNB-19 CNS, 110%; in the assay on U251 CNS it was 96.6%; in the assay with PC-3 prostate, 115%; in the assay on SK-MEL-5 melanoma it was 87.5%. The growth was 58.8% in the assay with UACC-62 melanoma; 99.2% with LOX IMVI melanoma; 101% in the assay with SK-MEL-28 melanoma; 82.1% with SK-MEL-2 melanoma; 90.4% in the assay with SN12C renal; 97.7% with UO-31 renal. Moreover, the growth in the assay on TK-10 renal was 112%; in the assay on ACHN renal it was 101%; with CAKI-1 renal, 120%; in the assay on A498 renal it was 91.5%; in the assay on MOLT-4 leukemia, 96.8%; in the assay with SR leukemia, 91.9%.
